Results filed as inconclusive are left out. Entries that show only a call come without a potency. Values without a mark were called inactive. Calls of active or inactive are those of the source. The call rests on the fitted dose curve; in most records, active means well fitted curve in the direction sought with a large enough effect; inconclusive means small, poorly fitted or top-dose-only effect, or another doubt; inactive means no such curve, though single readings can be large; an effect the other way counts as inactive or inconclusive.
Tests used:
[1] = target: Cellular tumor antigen p53 (Homo sapiens) (UniProt P04637); experiment: Primary qHTS for small molecule compounds that upregulate eGFP-tagged delta133p53alpha (in N-terminal) cells. (AID 2060322); settings: NCI-H358 eGFP-delta133p53alpha fluorescence, 24 h; activation: active compounds read high; further: nearly all actives have a fitted effect of over 75% in size; further: potency means the concentration at half of the fitted maximal effect;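 on activation: cells pre-induced with doxycycline then dosed without doxycycline; series mostly up to about 56 µM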
Cellular tumor antigen p53 (Homo sapiens), sequence (P04637 whole entry, looked up): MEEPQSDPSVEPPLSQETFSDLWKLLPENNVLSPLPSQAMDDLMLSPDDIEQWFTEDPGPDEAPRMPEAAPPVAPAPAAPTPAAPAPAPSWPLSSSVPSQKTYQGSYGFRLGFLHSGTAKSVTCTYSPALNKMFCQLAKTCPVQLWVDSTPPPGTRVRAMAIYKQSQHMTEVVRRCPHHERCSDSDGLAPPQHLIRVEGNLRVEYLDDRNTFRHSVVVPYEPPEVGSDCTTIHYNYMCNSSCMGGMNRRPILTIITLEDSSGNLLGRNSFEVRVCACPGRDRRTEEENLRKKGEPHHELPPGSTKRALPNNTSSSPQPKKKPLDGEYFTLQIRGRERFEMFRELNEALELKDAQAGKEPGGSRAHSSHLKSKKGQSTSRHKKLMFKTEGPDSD
Summary of the method: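 NCI-H358 cells pre-induced 24 h with 10 ng/ml doxycycline for eGFP-delta133p53alpha, plated dox-free and exposed 24 h at 37C to titrated compounds. Fixed, Hoechst-stained; gated GFP peak intensity by laser scanning cytometry, normalized to DMSO (0%) and 57.5 uM 5-azacytidine (100%).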

[2] = target: Aldehyde dehydrogenase, mitochondrial (Homo sapiens) (UniProt P05091); experiment: qHTS for Inhibitors of the Aldehyde Dehydrogenase Family (ALDH2) Primary screen (AID 2061308); further: nearly all actives have a fitted effect of over 55% in size
[3] = target: Retinaldehyde dehydrogenase 3 (Homo sapiens) (UniProt P47895); experiment: qHTS for Inhibitors of the Aldehyde Dehydrogenase Family (ALDH1A3) Primary screen (AID 2061315)

SMILES | activation [1] [%] | activity change, negative = inhibition [2] | activity change, negative = inhibition [3] | Potency [2] | Potency [3] | Potency [1]
C[C@@H]1O[C@@H](O[C@H]2[C@H](OC(=O)C34CCC5(C)C(=CCC6C7(C)CC(O)C(O[C@@H]8O[C@H](C(=O)O)[C@@H](O)[C@H](O)[C@H]8O)C(C)(C(=O)O)C7CCC65C)C3CC(C)(C)CC4O)O[C@H](C)[C@@H](O)[C@@H]2O)[C@H](O)[C@@H](O[C@@H]2OC[C@](O)(CO)[C@H]2O[C@@H]2O[C@H](CO)[C@@H](O)[C@H](O)[C@H]2O)[C@H]1O (stereo partly drawn) | 8.4 | 0.837% [at 11.2 µM] | 5.31% [at 11.2 µM] |  |  | 
Cc1ccc(C)c(NC(=O)[C@@H]2CCCN2S(=O)(=O)c2cccc3cccnc23)c1 | -4.33 |  |  | inactive | inactive | 
CCN1CCN(Cc2ccc(-c3cc4c(NC(C)c5ccccc5)ncnc4[nH]3)cc2)CC1 (stereo not drawn) |  |  |  | inactive | inactive | 26.9 µM (active)
Cc1sc2c(c1C)C(c1ccc(Cl)cc1)=N[C@H](CC(=O)NCCCCNC(=O)COc1cccc3c1C(=O)N([C@H]1CCC(=O)NC1=O)C3=O)c1nnc(C)n1-2 |  |  |  | inactive | inactive | 1.69 µM (active)
CC(=O)OC[C@]12[C@H](OC(C)=O)C(=O)[C@@H]3[C@@H](OC(C)=O)[C@@]14O[C@@]3(C)COC(=O)c1cccnc1[C@@H](C)[C@H](C)C(=O)O[C@@H]([C@H](OC(C)=O)[C@@H]2OC(C)=O)[C@]4(C)O | -13.7 |  |  | inactive | inactive | 
CO[C@H]1O[C@@H]2O[C@@]3(C)CCC4[C@H](C)CCC([C@H]1C)[C@]42OO3 (stereo partly drawn) | 11.7 |  |  | inactive | inactive | 
